Measured values taken from PubChem BioAssay AID652154 (Broad Institute, 2013).
About 4,200 (1.2%) of roughly 360,000 compounds were called active. This is one part of a sample in which actives are shown more often than they occur.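 The calls were made as follows: active = mean replicate inhibition at least 60% with every replicate also reaching 60%; inconclusive = only one of the two criteria is met; inactive = mean below 60% and not all replicates reaching 60%.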

Assay: inhibitors of PAX8-driven TPO luciferase reporter, primary screen, RMG-I cells, single concentration (AID 652154);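 also: luciferase light reporting Pax8 driven TPO promoter activity; plate controls were median of neutral control wells for no effect and mitoxantrone controls for full effect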
Details: SteadyGlo, 24 h, at 12.6 µM, active compounds read high

inhibition, active:
C[C@@H]1CCCCO[C@@H](CN(C)C(=O)NC2CCCCC2)[C@H](C)CN([C@H](C)CO)C(=O)c2cc(NS(=O)(=O)c3ccc(Cl)cc3)ccc2O1 89.7%
COc1ccccc1NC(=O)N1CCCCN2[C@@H](CO)[C@@H](c3ccc(C#Cc4ccccc4)cc3)[C@@H]2C1 109%
Cc1ccc(S(=O)(=O)Nc2ccc3c(c2)C(=O)N([C@H](C)CO)C[C@@H](C)[C@H](CN(C)S(=O)(=O)c2ccc(C)cc2)OCCCC[C@@H](C)O3)cc1 71.3%
O=C(CCl)Nc1ccc(Sc2ccc(NC(=O)CCl)cc2)cc1 87.7%
CC(=O)c1ccc(S(=O)(=O)N2CCN(C(=O)/C=C/c3ccc4ccccc4n3)CC2)cc1 79.4%
COc1ccc([Si](C)(C)[C@@H]2[C@@H](CCO)O[C@]3(C(=O)N(Cc4ccccc4)c4ccc(N5CCC5=O)cc43)[C@H]2C)cc1 101%
COc1cc(C2c3cc4c(cc3C(O)C3COC(=O)C23)OCO4)cc(OC)c1OC (centres undefined) 77.3%
CN(c1ccc2nc3ccccc3c(=O)n2n1)C1CCCCC1 86%
Cc1ccc(-c2csc(NC3OC(=O)c4ccccc43)n2)cc1 (centres undefined) 92.3%
CCN1/C(=C\c2ccc3ccccc3[n+]2CC)Sc2cc(C)ccc21 93.7%
Cc1cccc(-n2ncc(Cl)c(Cl)c2=O)c1 99.9%
O=c1ccn([C@@H]2O[C@H](CNS(=O)(=O)c3cc4ccccc4s3)[C@@H](O)[C@H]2O)c(=O)[nH]1 78.9%
C[C@H](CO)N1C[C@H](C)[C@H](CN(C)Cc2ccc(Cl)c(Cl)c2)OCCCC[C@H](C)Oc2ccc(NC(=O)NC3CCCCC3)cc2C1=O 92.7%
CC1CCCCC1NC(=O)/C(C#N)=C/C=C/c1ccccc1[N+](=O)[O-] (centres undefined) 91.1%
COc1ccccc1C1C2=C(COC2=O)Nc2cc3c(cc21)OCO3 (centres undefined) 85.6%
CCCCc1c(-c2ccc(Br)cc2)ncn1CCc1ccccc1OC 74%
C[C@H]1CCCCO[C@H](CN(C)CC2CCCCC2)[C@@H](C)CN([C@@H](C)CO)C(=O)c2cc(NS(=O)(=O)c3ccc(Cl)cc3)ccc2O1 68.9%

inhibition, inactive:
COc1cccc(-c2ccc([C@H]3[C@H]4CN(C(=O)NC(C)C)CC(=O)N4[C@H]3CO)cc2)c1 -13.6%
COc1ccc(S(=O)(=O)Nc2ccc3c(c2)C(=O)N([C@@H](C)CO)C[C@@H](C)[C@H](CN(C)Cc2ccc(C(F)(F)F)cc2)OCCCC[C@@H](C)O3)cc1 27.5%
C[C@H](CO)N1C[C@H](C)[C@@H](CN(C)Cc2ccc3c(c2)OCO3)OCCCC[C@H](C)Oc2ccc(NC(=O)Nc3ccc(C(F)(F)F)cc3)cc2C1=O 36.6%
COc1cc(C2C(C(=O)Nc3ccccc3OC)=C(C)Nc3ncnn32)ccc1O (centres undefined) 24.6%
Cc1ccc(C)c(Cn2nnc3c(=O)[nH]c(C(=O)Nc4ccc(F)cc4)nc32)c1 -3.4%
O=C(Nc1ccccn1)C1CCN(S(=O)(=O)c2ccccc2)CC1 -150%
CCCNC(=O)Nc1ccc2c(c1)OC[C@@H](C)N(CCC)C[C@H](C)[C@@H](OC)CN(C)C2=O -2.35%
CC(C)c1cn(CC[C@@H]2CC[C@@H](NC(=O)C3CCC3)[C@@H](CO)O2)nn1 2.99%
Cc1cc(C)cc(N(CC(=O)NCCSCc2ccco2)S(C)(=O)=O)c1 3.24%
C[C@H](NC(=O)C[C@H]1CC[C@H]2[C@@H](COC[C@H](O)CN2C(=O)Nc2cc(Cl)cc(Cl)c2)O1)c1ccccc1 3.71%
COc1cccc(C#Cc2ccc([C@@H]3[C@H](C#N)N[C@H]3CO)cc2)c1 -230%
CC(=O)c1ccc(S(=O)(=O)N2CCC(Oc3ccc(-n4cnnn4)cc3)CC2)cc1 -37.6%
CC(=O)c1ccc(S(=O)(=O)N2CCC3(CC2)OCCO3)cc1 -17.6%
COc1ccc(S(=O)(=O)Nc2ccc3c(c2)C(=O)N([C@H](C)CO)C[C@H](C)[C@H](CN(C)S(=O)(=O)c2ccc(Cl)cc2)O3)cc1 -6.19%
CC(C)C#Cc1ccc2c(c1)O[C@@H](CN(C)Cc1ccncc1)[C@@H](C)CN([C@@H](C)CO)S2(=O)=O -12.5%
COc1ccc(-c2ccc([C@@H]3[C@@H](CO)N4C(=O)CN(Cc5ccccc5)C[C@@H]34)cc2)cc1 -17%
COc1ccc([Si](C)(C)[C@@H]2[C@@H](CCO)O[C@]3(C(=O)N(Cc4cccc(N5CCCCC5=O)c4)c4ccccc43)[C@H]2C)cc1 3.33%
O=C(CC1CC1)N1[C@@H]2CN(S(=O)(=O)c3ccccc3F)c3ccccc3[C@@H]2[C@@H]1CO -3.48%
O=C(C1=C[C@@H](c2ccccc2)C[C@@H](OCCCCO)O1)N1CCN(Cc2ccccc2)CC1 2.95%
COc1cc(C2CC(=O)Oc3cc(OC)c(OC)c(OC)c32)cc(OC)c1OC (centres undefined) -2.9%
COc1cc(C(=O)CCc2ccc3c(c2)OCO3)cc(OC)c1OC -6.52%
Cc1ccccc1S(=O)(=O)N1[C@@H]2CNC[C@H]1C2c1ccc(-c2cccnc2)cc1 (some centres undefined) 19.3%
CC(C)c1cc(C(=O)NC2CCCCCC2)c2ccccc2n1 -9.13%
CC(C)C(C)NC(=O)COc1nc2ccccc2nc1N(C)C1CCCCC1 (centres undefined) 0.996%
CN1CCCCN2[C@@H](CO)[C@@H](c3ccc(C4=CCCC4)cc3)[C@@H]2C1 -5.77%
COC(=O)Cn1c(O)c(N=NC(=O)OC)c2ccccc21 8.64%
O=C(Nc1cccc([N+](=O)[O-])c1)N1CCc2ccccc2C1 -115%
O=C(NC(Cc1c[nH]c2ccccc12)C(=O)N/N=C/c1ccc(Br)cc1)c1cccs1 (centres undefined) -2.62%
C[C@@H]1CN([C@@H](C)CO)C(=O)Cc2cc(NC(=O)Nc3ccc(C(F)(F)F)cc3)ccc2O[C@H]1CN(C)Cc1ccc(C(=O)O)cc1 -5.6%
O=C(CC(=O)N/N=C\c1ccc(F)cc1)NCCc1ccccc1 16.1%
C[C@@H]1CCCCO[C@@H](CN(C)CC2CC2)[C@H](C)CN([C@H](C)CO)C(=O)c2cc(NS(=O)(=O)c3ccccc3)ccc2O1 3.85%
COc1cccc(-n2c(=S)[nH]c3c(oc4ccccc43)c2=O)c1 3.59%
O=C(CC1CC1)N1CC[C@@H]2[C@H](CO)Nc3ccc(-c4ccc(F)cc4)cc3[C@@H]21 14%
COc1ccnc(Oc2ccccc2)n1 -3.33%
O=C1NC(c2cc3c(cc2Cl)OCO3)Oc2ccccc21 (centres undefined) -6.52%
CN(C)CCN1CCN(c2cc(-c3cccc(Cl)c3)nc3ccnn23)CC1 -3.43%
C[C@@H]1CN([C@@H](C)CO)S(=O)(=O)c2ccc(/C=C/c3ccccc3)cc2O[C@H]1CN(C)Cc1ccccc1 11.4%
CC(/C=N/NC(=O)c1cc(-c2ccc3ccccc3c2)n[nH]1)=C\c1ccco1 -6.24%
Cc1ccc(S(=O)(=O)Nc2ccc3c(c2)C(=O)N([C@H](C)CO)C[C@@H](C)[C@H](CN(C)Cc2ccccc2)OCCCC[C@H](C)O3)cc1 45.2%
CCC(=O)N(C)C[C@@H]1Oc2cc(-c3ccccc3OC)ccc2S(=O)(=O)N([C@H](C)CO)C[C@H]1C -9.48%
N#C[C@@H]1N[C@@H](CO)[C@@H]1c1ccc(C#Cc2ccccc2F)cc1 -118%
Cc1nn(CC(=O)Nc2ccc(N(C)C)cc2)c(C)c1[N+](=O)[O-] 13.9%
Cc1ccc(S(=O)(=O)N(C)C[C@H]2OCCCC[C@@H](C)Oc3ccc(NS(C)(=O)=O)cc3C(=O)N([C@H](C)CO)C[C@@H]2C)cc1 -9.1%
C[C@@H]1CN([C@H](C)CO)C(=O)Cc2cc(NC(=O)Nc3ccccc3)ccc2O[C@H]1CN(C)Cc1ccc(Cl)c(Cl)c1 8.31%
Cc1ccc(-c2csc(NC(=O)C3=COCCO3)n2)cc1C -109%
COc1ccc(-c2csc3ncnc(N4CCN(S(=O)(=O)c5ccccc5C#N)CC4)c23)cc1 9.25%
C[C@H](CO)N1C[C@H](C)[C@H](CN(C)C(=O)NC2CCCCC2)OCCCC[C@H](C)Oc2ccc(NC(=O)Nc3ccc4c(c3)OCO4)cc2C1=O 29.3%
C[C@@H]1CCCCO[C@@H](CN(C)S(=O)(=O)c2cn(C)cn2)[C@H](C)CN([C@H](C)CO)C(=O)c2cc(NS(=O)(=O)c3ccc(Cl)cc3)ccc2O1 4.97%
O=C(C[C@H]1CC[C@H]2[C@@H](COC[C@@H](O)CN2CCC(F)(F)F)O1)NCc1ccc2c(c1)OCO2 -15.5%
COc1ccc(/C(N)=N/OC(=O)Cc2ccccc2)cc1 -143%
CCCNC(=O)Nc1ccc2c(c1)C(=O)N(C)C[C@@H](OC)[C@H](C)CN(CCC)[C@@H](C)CO2 -1.74%
C=CC[C@@H](CC(=O)N[C@H](CO)Cc1ccccc1)C(=O)N[C@@H](COC(=O)[C@@H](CC=C)Cc1ccc(F)cc1)Cc1c[nH]c2ccccc12 25.6%
CN(C)C(=O)[C@H]1[C@H](CO)[C@H]2Cn3c(ccc(-c4ccc(F)cc4)c3=O)[C@H]2N1C(=O)c1ccccn1 -7.59%
CCOc1ccc(/C=C/C(=O)N(CC)CC(=O)NCc2cccs2)cc1OC 10.8%
Cc1ccc(S(=O)(=O)Nc2ccc3c(c2)C(=O)N([C@@H](C)CO)C[C@@H](C)[C@H](CN(C)Cc2ccc(C(F)(F)F)cc2)O3)cc1 10.1%
COC(=O)[C@@]1(Cc2ccc(F)cc2)[C@H]2c3cc(C(=O)N4CCCC4)n(C[C@H](O)CO)c3C[C@H]2CN1C(=O)c1ccccc1 0.0525%
Cc1ccccc1-c1ccc([C@@H]2[C@H](CO)N3CCCCN(S(=O)(=O)c4ccc(F)cc4)C[C@@H]23)cc1 -34.4%
